# Assay results from PubChem BioAssay AID1159580 (chemical genetic matrix, 2015).
# Where “and” joins values, the source holds several entries; their conditions need not be identical. Identical values can stand only once. Hit rate of the full screen: of about 5,500 compounds, about 2,000 (36%) were called active. Another 18% or so got no clear call; they are omitted. Cut-off read from the data, not from the text of the source: active = normalized growth mostly below about 0.91 (no sharp cut-off); inconclusive = no clear call, values can overlap the other calls; inactive = mostly above about 0.92. Some of the results follow.
# Test: chemical genetic growth profiling, strain panel (AID 1159580);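 note: tested at 20 µM; growth read once vehicle control cultures reached saturation at 30 °C; 1 = growth at the plate median or of vehicle wells; lower values mean less growth of the strain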
# Settings: S. cerevisiae deletion strains, growth OD
structure (smiles),measurement,setting,value
O=C(CCCN1CCC(O)(c2ccc(Cl)cc2)CC1)c1ccc(F)cc1,normalized growth,"locus YAL013W, strain DEP1, stronger effect = lower value",0.797 (active)
same,normalized growth,"locus YAL021C, strain ccr4, stronger effect = lower value",0.903 (active)
same,normalized growth,"locus YAL026C, strain drs2, stronger effect = lower value",0.0861 (active)
same,normalized growth,"locus YAL030W, strain snc1, stronger effect = lower value",0.991 (inactive)
same,normalized growth,"locus YAL040C, strain CLN3, stronger effect = lower value",1.02 (inactive)
same,normalized growth,"locus YBL061C, strain skt5, stronger effect = lower value",0.951 (inactive)
same,normalized growth,"locus YBR009C, strain hhf1, stronger effect = lower value",0.889 (active)
same,normalized growth,"locus YBR021W, strain FUR4, stronger effect = lower value",0.535 (active)
same,normalized growth,"locus YBR023C, strain chs3, stronger effect = lower value",0.919 (inactive)
same,normalized growth,"locus YBR171W, strain sec66, stronger effect = lower value",1.03 (inactive)
same,normalized growth,"locus YBR229C, strain ROT2, stronger effect = lower value",0.981 (inactive)
same,normalized growth,"locus YBR231C, strain swc5, stronger effect = lower value",0.815 (active)
same,normalized growth,"locus YBR279W, strain paf1, stronger effect = lower value",0.918 (active)
same,normalized growth,"locus YCL011C, strain gbp2, stronger effect = lower value",0.948 (inactive)
same,normalized growth,"locus YCL016C, strain dcc1, stronger effect = lower value",0.902 (active)
same,normalized growth,"locus YCL029C, strain bik1, stronger effect = lower value",0.945 (inactive)
same,normalized growth,"locus YCL061C, strain MRC1 (second series), stronger effect = lower value",0.979 (inactive)
same,normalized growth,"locus YCL061C, strain MRC1, stronger effect = lower value",1.01 (inactive)
same,normalized growth,"locus YCL069W, strain vba3, stronger effect = lower value",0.985 (inactive)
same,normalized growth,"locus YCR088W, strain abp1, stronger effect = lower value",1.03 (inactive)
same,normalized growth,"locus YDL005C, strain med2, stronger effect = lower value",1.03 (inactive)
same,normalized growth,"locus YDL035C, strain GPR1, stronger effect = lower value",0.803 (active)
same,normalized growth,"locus YDL040C, strain nat1, stronger effect = lower value",1.02 (inactive)
same,normalized growth,"locus YDL074C, strain BRE1, stronger effect = lower value",0.739 (active)
same,normalized growth,"locus YDL101C, strain DUN1, stronger effect = lower value",0.921 (inactive)
same,normalized growth,"locus YDL185W, strain tfp1, stronger effect = lower value",1.01 (inactive)
same,normalized growth,"locus YDL192W, strain arf1, stronger effect = lower value",0.751 (active)
same,normalized growth,"locus YDR001C, strain nth1, stronger effect = lower value",1.04 (inactive)
same,normalized growth,"locus YDR069C, strain doa4, stronger effect = lower value",0.837 (active)
same,normalized growth,"locus YDR101C, strain arx1, stronger effect = lower value",0.904 (active)
same,normalized growth,"locus YDR137W, strain rgp1, stronger effect = lower value",1.04 (inactive)
same,normalized growth,"locus YDR150W, strain NUM1, stronger effect = lower value",0.949 (inactive)
same,normalized growth,"locus YDR159W, strain sac3, stronger effect = lower value",1.02 (inactive)
same,normalized growth,"locus YDR162C, strain NBP2, stronger effect = lower value",0.747 (active)
same,normalized growth,"locus YDR195W, strain ref2",1.46 [resistant] (active)
same,normalized growth,"locus YDR297W, strain sur2, stronger effect = lower value",0.972 (inactive)
same,normalized growth,"locus YDR318W, strain mcm21, stronger effect = lower value",0.838 (active)
same,normalized growth,"locus YDR334W, strain swr1, stronger effect = lower value",1.04 (inactive)
same,normalized growth,"locus YDR335W, strain msn5, stronger effect = lower value",0.984 (inactive)
same,normalized growth,"locus YDR363W, strain ESC2, stronger effect = lower value",0.886 (inactive)
same,normalized growth,"locus YDR388W, stronger effect = lower value",0.413 (active)
same,normalized growth,"locus YDR392W, strain spt3, stronger effect = lower value",0.281 (active)
same,normalized growth,"locus YDR502C, strain sam2, stronger effect = lower value",0.814 (active)
same,normalized growth,"locus YEL003W, strain gim4, stronger effect = lower value",0.909 (active)
same,normalized growth,"locus YEL037C, strain rad23, stronger effect = lower value",0.998 (inactive)
same,normalized growth,"locus YEL061C, strain CIN8 (second series), stronger effect = lower value",1.02 (inactive)
same,normalized growth,"locus YEL061C, strain CIN8, stronger effect = lower value",0.923 (active)
same,normalized growth,"locus YER002W, strain NOP16, stronger effect = lower value",1.01 (inactive)
same,normalized growth,"locus YER015W, strain faa2, stronger effect = lower value",0.987 (inactive)
same,normalized growth,"locus YER016W, strain bim1, stronger effect = lower value",0.943 (inactive)
same,normalized growth,"locus YER110C, stronger effect = lower value",0.977 (inactive)
same,normalized growth,"locus YER111C, strain swi4, stronger effect = lower value",1.02 (inactive)
same,normalized growth,"locus YER155C, strain BEM2 (second series), stronger effect = lower value",0.42 (active)
same,normalized growth,"locus YER155C, strain BEM2, stronger effect = lower value",1.01 (inactive)
same,normalized growth,"locus YER167W, strain BCK2, stronger effect = lower value",0.839 (active)
same,normalized growth,"locus YFR010W, strain ubp6, stronger effect = lower value",0.867 (active)
same,normalized growth,"locus YGL078C, strain dbp3, stronger effect = lower value",0.978 (inactive)
same,normalized growth,"locus YGL086W, strain mad1, stronger effect = lower value",0.837 (active)
same,normalized growth,"locus YGL167C, strain pmr1, stronger effect = lower value",0.963 (inactive)
same,normalized growth,"locus YGL173C, strain kem1, stronger effect = lower value",0.951 (inactive)
same,normalized growth,"locus YGL227W, strain vid30, stronger effect = lower value",1.05 (inactive)
same,normalized growth,"locus YGL240W, strain doc1, stronger effect = lower value",0.979 (inactive)
same,normalized growth,"locus YGL248W, strain PDE1, stronger effect = lower value",0.661 (active)
same,normalized growth,"locus YGL253W, strain hxk2, stronger effect = lower value",0.859 (active)
same,normalized growth,"locus YGR078C, strain PAC10, stronger effect = lower value",0.855 (inactive) and 0.989 (inactive)
same,normalized growth,"locus YGR135W, strain pre9, stronger effect = lower value",0.73 (active)
same,normalized growth,"locus YGR229C, strain SMI1, stronger effect = lower value",0.324 (active)
same,normalized growth,"locus YGR252W, strain gcn5, stronger effect = lower value",0.368 (active)
same,normalized growth,"locus YHR013C, strain ard1, stronger effect = lower value",0.807 (active)
same,normalized growth,"locus YHR027C, strain rpn1, stronger effect = lower value",0.899 (active)
same,normalized growth,"locus YHR030C, strain SLT2, stronger effect = lower value",0.794 (active) and 0.973 (inactive)
same,normalized growth,"locus YHR079C, strain IRE1 (second series), stronger effect = lower value",0.928 (inactive)
same,normalized growth,"locus YHR079C, strain IRE1, stronger effect = lower value",0.979 (inactive)
same,normalized growth,"locus YHR094C, strain hxt1, stronger effect = lower value",1.03 (inactive)
same,normalized growth,"locus YHR129C, strain ARP1, stronger effect = lower value",0.926 (inactive)
same,normalized growth,"locus YHR142W, strain chs7, stronger effect = lower value",0.85 (active)
same,normalized growth,"locus YHR200W, strain rpn10, stronger effect = lower value",0.98 (inactive)
same,normalized growth,"locus YIL066C, strain RNR3, stronger effect = lower value",0.846 (active)
same,normalized growth,"locus YIL073C, strain SPO22, stronger effect = lower value",1.25 (inactive)
same,normalized growth,"locus YIL125W, strain kgd1, stronger effect = lower value",1.02 (inactive)
same,normalized growth,"locus YIR030C, strain dcg1, stronger effect = lower value",0.979 (inactive)
same,normalized growth,"locus YJL092W, strain hpr5, stronger effect = lower value",0.986 (inactive)
same,normalized growth,"locus YJL095W, strain BCK1 (second series), stronger effect = lower value",0.899 (active)
same,normalized growth,"locus YJL095W, strain BCK1, stronger effect = lower value",0.332 (active) and 0.99 (inactive)
same,normalized growth,"locus YJL115W, strain asf1, stronger effect = lower value",1.01 (inactive)
same,normalized growth,"locus YJL129C, strain trk1, stronger effect = lower value",0.717 (active)
same,normalized growth,"locus YJL134W, strain LCB3, stronger effect = lower value",0.988 (inactive)
same,normalized growth,"locus YJL154C, strain vps35, stronger effect = lower value",1.03 (inactive)
same,normalized growth,"locus YJL164C, strain tpk1, stronger effect = lower value",0.907 (active)
same,normalized growth,"locus YJL166W, strain qcr8, stronger effect = lower value",0.912 (inactive)
same,normalized growth,"locus YJL168C, strain set2, stronger effect = lower value",0.995 (inactive)
same,normalized growth,"locus YJL187C, strain SWE1 (second series), stronger effect = lower value",0.792 (active)
same,normalized growth,"locus YJL187C, strain SWE1, stronger effect = lower value",0.989 (inactive)
